Among the data in PubChem BioAssay (NCI) are growth inhibition values, retold here.

About 79,000 compounds went through this panel and 15% of them were active in at least one assay; those are over-represented in the sample as a whole. A number with no mark means an inactive call. Calls of active or inactive are those of the source. No stated cut-off is given here; in the data, active means growth inhibition above about 70%; inactive means the rest.

The nature of assay [1]: NCI Yeast Anticancer Drug Screen. Data for the rad50 strain (AID 155).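 Further: 0% = growth of vehicle-only cultures of the same strain.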 Conditions: S. cerevisiae rad50 strain growth inhibition, hits give high values. The essentials: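 Yeast carrying a defined DNA repair defect were exposed to test compounds, and growth was compared with vehicle-treated controls to give percent inhibition.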
Assay [2] in a line: NCI Yeast Anticancer Drug Screen. Data for the mec2-1 strain (AID 157). Conditions: S. cerevisiae mec2-1 strain, hits give high values. The essentials:
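Test agents were screened against the mec2-1 yeast strain, with defined DNA repair or cell cycle alteration. Growth was scored as inhibition against vehicle-only controls.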

A short description of assay [3]: NCI Yeast Anticancer Drug Screen. Data for the sgs1 mgt1 strain (AID 161).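 Further: 0% = growth of cultures given vehicle only.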 Conditions: S. cerevisiae sgs1 mgt1 strain, hits give high values. An outline of the steps: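 Genetically altered yeast, compound exposure, growth inhibition relative to vehicle.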
Assay [4] is described as follows: NCI Yeast Anticancer Drug Screen. Data for the cln2 rad14 strain (AID 165).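 Further: 0% = growth equal to vehicle treated cultures.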 Conditions: S. cerevisiae cln2 rad14 strain, hits give high values. The essentials: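 Growth of compound-exposed yeast (cln2 rad14 genotype) measured and expressed as inhibition relative to vehicle.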
A short description of assay [5]: NCI Yeast Anticancer Drug Screen. Data for the bub3 strain (AID 167). Conditions: S. cerevisiae bub3 mutant strain, hits give high values. An outline of the steps:
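Compounds were applied to a genetically altered yeast strain carrying a cell-cycle control defect. Growth inhibition was scored against vehicle-treated controls.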

Assay [6] can be described thus: NCI Yeast Anticancer Drug Screen. Data for the mlh1 rad18 strain (AID 175). The conditions noted are these: S. cerevisiae mlh1 rad18 strain growth inhibition, hits give high values. The essentials: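 In this whole-cell yeast screen, a strain with altered DNA damage repair is challenged with compound, and its growth is measured against matched vehicle-treated controls.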

[7] abbreviates: at 5.0 µM (retest, dose inferred, filed as 0.5).
Setting [8] is: at 50.0 µM (retest, dose inferred, filed as 5.0).

As to `COc1ccc(/C(=C/CN2CCC3CCC(C3)C2)c2ccccc2)cc1` (configuration not stated), the growth inhibition in assay [1] (setting [7]) was -3%; in assay [1] (setting [8]) it was -17%; in assay [1] (at 50.0 µM), 40.9%; in assay [2] (setting [7]) it was 5%; in assay [2] (setting [8]), -11%; in assay [2] (at 50.0 µM), 14.6%. The growth inhibition is -31% in assay [3] (setting [7]); -27% in assay [3] (setting [8]); 50.8% in assay [3] (at 50.0 µM); -6% in assay [4] (setting [7]); -19% in assay [4] (setting [8]); 12.9% in assay [4] (at 50.0 µM). For the same molecule, the growth inhibition in assay [5] (setting [7]) is -3%; in assay [5] (setting [8]) it was 11%; in assay [5] (at 50.0 µM), 17.6%; in assay [6] (setting [7]), -13%; in assay [6] (setting [8]) it was -34%; in assay [6] (at 50.0 µM), 12.7%.

On to `CCC(=O)Oc1c(Br)c(Br)c(Br)c(Br)c1Br`, for which the growth inhibition in assay [1] (setting [7]) is 8%; in assay [1] (setting [8]), 56%; in assay [1] (at 50.0 µM), 29%; in assay [2] (setting [7]), 17%; in assay [2] (setting [8]), 62%; in assay [2] (at 50.0 µM), 6%. The growth inhibition is 7% in assay [3] (setting [7]); 50% in assay [3] (setting [8]); 8.45% in assay [3] (at 50.0 µM); 21% in assay [4] (setting [7]); 68% in assay [4] (setting [8]); 25.8% in assay [4] (at 50.0 µM). For the same molecule, the growth inhibition in assay [5] (setting [7]) was 56%; in assay [5] (setting [8]) it was 86% (active); in assay [5] (at 50.0 µM) it was 92% (active); in assay [6] (setting [7]), 35%; in assay [6] (setting [8]) it was 84% (active); in assay [6] (at 50.0 µM) it was 19.5%.

For the molecule `CCCCC1=NCCc2c1cc1c([nH]c3ccccc31)c2C`, the growth inhibition in assay [1] (setting [7]) was -3%; in assay [1] (setting [8]), 57%; in assay [1] (at 50.0 µM), 9.2%; in assay [2] (setting [7]), -19%; in assay [2] (setting [8]), 7%; in assay [2] (at 50.0 µM), 46.2%. Besides, the growth inhibition in assay [3] (setting [7]) was -8%; in assay [3] (setting [8]) it was 85% (active); in assay [3] (at 50.0 µM) it was 52.5%; in assay [4] (setting [7]), -1%; in assay [4] (setting [8]), 26%; in assay [4] (at 50.0 µM), 48%. Moreover, the growth inhibition in assay [5] (setting [7]) is -3%; in assay [5] (setting [8]), 35%; in assay [5] (at 50.0 µM), 76% (active); in assay [6] (setting [7]) it was 3%; in assay [6] (setting [8]), 97% (active); in assay [6] (at 50.0 µM) it was 56.4%.

As to `CC(C)(C)c1ccc(-n2c3nc(=O)n(-c4ccccc4C(F)(F)F)c(=O)c-3cc3ccccc32)cc1`, the growth inhibition in assay [1] (setting [7]) is 13%; in assay [1] (setting [8]), 96% (active); in assay [1] (at 50.0 µM), 59.1%; in assay [2] (setting [7]), 3%; in assay [2] (setting [8]), 99% (active); in assay [2] (at 50.0 µM) it was 50%. The growth inhibition in assay [3] (setting [7]) is 10%; in assay [3] (setting [8]), 98% (active); in assay [3] (at 50.0 µM), 61.1%; in assay [4] (setting [7]), 13%; in assay [4] (setting [8]), 97% (active); in assay [4] (at 50.0 µM), 60.5%. The growth inhibition is 8% in assay [5] (setting [7]); 98% (active) in assay [5] (setting [8]); 47.1% in assay [5] (at 50.0 µM); 15% in assay [6] (setting [7]); 98% (active) in assay [6] (setting [8]); 65.6% in assay [6] (at 50.0 µM).

As for `Oc1ccccc1C1CCCCC1`, the growth inhibition in assay [1] (setting [7]) is 1%; in assay [1] (setting [8]) it was 38%; in assay [1] (at 50.0 µM) it was 88.5% (active); in assay [2] (setting [7]), 3%; in assay [2] (setting [8]) it was 17%; in assay [2] (at 50.0 µM), 84.3% (active). Further, the growth inhibition in assay [3] (setting [7]) was 0%; in assay [3] (setting [8]), 47%; in assay [3] (at 50.0 µM) it was 96.1% (active); in assay [4] (setting [7]) it was 4%; in assay [4] (setting [8]), -10%; in assay [4] (at 50.0 µM), 46.6%. For the same molecule, the growth inhibition in assay [5] (setting [7]) is -9%; in assay [5] (setting [8]), 6%; in assay [5] (at 50.0 µM) it was 73.2% (active); in assay [6] (setting [7]), 4%; in assay [6] (setting [8]), 46%; in assay [6] (at 50.0 µM) it was 93.2% (active).

With `C1=c2ccccc2=C2C(=C(c3ccccc3)C(c3ccccc3)=NN2c2ccccc2)S1`, the growth inhibition in assay [1] (setting [7]) was -25%; in assay [1] (setting [8]), -9%; in assay [1] (at 50.0 µM), -14.2%; in assay [2] (setting [7]), 0%; in assay [2] (setting [8]), -17%; in assay [2] (at 50.0 µM) it was -18.6%. For the same molecule, the growth inhibition was -13% in assay [3] (setting [7]); -22% in assay [3] (setting [8]); -18.8% in assay [3] (at 50.0 µM); -22% in assay [4] (setting [7]); -13% in assay [4] (setting [8]); 5.9% in assay [4] (at 50.0 µM). The growth inhibition was -4% in assay [5] (setting [7]); 2% in assay [5] (setting [8]); -5.35% in assay [5] (at 50.0 µM); -1% in assay [6] (setting [7]); -32% in assay [6] (setting [8]); -2.55% in assay [6] (at 50.0 µM).

With `Cc1ccc(S(=O)(=O)N/N=C2/CC[C@H](C(C)(C)C)C[C@@H]2C)cc1`, the growth inhibition was 9% in assay [1] (setting [7]); 96% (active) in assay [1] (setting [8]); 86.2% (active) in assay [1] (at 50.0 µM); -15% in assay [2] (setting [7]); 97% (active) in assay [2] (setting [8]); 90% (active) in assay [2] (at 50.0 µM). The growth inhibition is -2% in assay [3] (setting [7]); 98% (active) in assay [3] (setting [8]); 77.4% (active) in assay [3] (at 50.0 µM); -35% in assay [4] (setting [7]); 85% (active) in assay [4] (setting [8]); 87.7% (active) in assay [4] (at 50.0 µM). The growth inhibition is -18% in assay [5] (setting [7]); 97% (active) in assay [5] (setting [8]); 84.7% (active) in assay [5] (at 50.0 µM); -1% in assay [6] (setting [7]); 98% (active) in assay [6] (setting [8]); 76.3% (active) in assay [6] (at 50.0 µM).

Turning to `Clc1ccc([I+]c2cccs2)cc1`, the growth inhibition in assay [1] (setting [7]) is 37%; in assay [1] (setting [8]) it was 97% (active); in assay [1] (at 50.0 µM) it was 98% (active); in assay [2] (setting [7]), 51%; in assay [2] (setting [8]), 99% (active); in assay [2] (at 50.0 µM), 98.7% (active). Also, the growth inhibition in assay [3] (setting [7]) was 45%; in assay [3] (setting [8]), 98% (active); in assay [3] (at 50.0 µM) it was 8.95%; in assay [4] (setting [7]), 33%; in assay [4] (setting [8]), 97% (active); in assay [4] (at 50.0 µM) it was 97.7% (active). In addition, the growth inhibition is 66% in assay [5] (setting [7]); 97% (active) in assay [5] (setting [8]); 98% (active) in assay [5] (at 50.0 µM); 72% (active) in assay [6] (setting [7]); 98% (active) in assay [6] (setting [8]); 99% (active) in assay [6] (at 50.0 µM).

Turning to `COc1ccccc1C1c2cc3c(cc2OC(C)(O)C1C)OCO3` (configuration not stated), the growth inhibition was -5% in assay [1] (setting [7]); 60% in assay [1] (setting [8]); 85% (active) in assay [1] (at 50.0 µM); -4% in assay [2] (setting [7]); 49% in assay [2] (setting [8]); 58.4% in assay [2] (at 50.0 µM). Further, the growth inhibition in assay [3] (setting [7]) was 1%; in assay [3] (setting [8]) it was 61%; in assay [3] (at 50.0 µM), 86.3% (active); in assay [4] (setting [7]) it was -3%; in assay [4] (setting [8]), 53%; in assay [4] (at 50.0 µM) it was 74.2% (active). Besides, the growth inhibition in assay [5] (setting [7]) is 0%; in assay [5] (setting [8]), 49%; in assay [5] (at 50.0 µM), 66.8%; in assay [6] (setting [7]), 0%; in assay [6] (setting [8]), 75% (active); in assay [6] (at 50.0 µM), 85.5% (active).
